Measurements published in PubChem BioAssay (NCATS).
Inconclusive results are not listed. Unless noted, calls follow the shape of the dose curve; as a rule, active = well fitted curve in either direction with a large enough effect (not every such curve was filed as active); inconclusive = small, poorly fitted or top-dose-only effect, or another doubt; inactive = flat fitted curve, though single readings scatter.

Tests used:
[1] = AP1 Signaling Pathway (AID 357); details: ME-180 AP-1-bla reporter, EGF-induced, beta-lactamase ratio, 5 h; at 17.2 µM (top of the series) unless noted;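 also: ME-180 reporter cells stimulated with EGF at its EC50 level; % is scaled to controls: 0 for no effect and ±100 for the full control effect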
In short: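 Beta-lactamase reporter under AP-1 response element, ME-180 background. Stimulus: EC50 EGF. Compound exposure 5 h, 37 °C. Detection: CCF4, 2.5 h RT, 460/530 nm. Values: AC50 from titration.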

[2] = NFAT Signaling Pathway (AID 444); details: Jurkat NFAT-bla M1, carbachol, beta-lactamase ratio, 5 h; at 17.2 µM (top of the series) unless noted;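 also: carbachol stimulus at about its EC50 of 1 µM final; % is scaled to controls: 0 for no effect and ±100 for the full control effect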
In short: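 Read-out: CCF4 FRET ratio (460 nm/530 nm) after 1 h RT dye loading, used for %activity and AC50 from titration series. Cells: Jurkat NFAT-β-lactamase/M1 line, treated with compound plus 1 uM carbachol for 5 h, 37 °C.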

[3] = Stat Signaling Pathway (AID 446); details: ME-180 (cervical carcinoma) SIE beta-lactamase reporter, IL-6 stimulated, 5 h; at 17.2 µM (top of the series) unless noted;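 also: ME-180 cervical cancer cells given 40 pM IL-6 alongside compound; SIE-controlled beta-lactamase reporter measured as 460/530 nm FRET emission ratio; % is scaled to controls: 0 for no effect and ±100 for the full control effect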
In short: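 Overnight-plated ME-180 cells bearing a STAT Inducible Element beta-lactamase reporter; 5 h co-exposure to compound and 40 pM IL-6; values normalized to 300 pM IL-6 and 125 nM JAK inhibitor controls.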

[4] = target: Glucocorticoid receptor (Homo sapiens) (UniProt P04150); assay: GR-GFP Redistribution (AID 450;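 active = compounds whose dose series gives a full or clear partial fitted curve of increased nuclear translocation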; also: potency is read from the fitted curve at half-maximal effect); details: U2OS GR-GFP nuclear translocation, laser cytometry, 2 h; series mostly up to 20.6 µM
Chain of Glucocorticoid receptor (Homo sapiens) (P04150 whole entry, looked up): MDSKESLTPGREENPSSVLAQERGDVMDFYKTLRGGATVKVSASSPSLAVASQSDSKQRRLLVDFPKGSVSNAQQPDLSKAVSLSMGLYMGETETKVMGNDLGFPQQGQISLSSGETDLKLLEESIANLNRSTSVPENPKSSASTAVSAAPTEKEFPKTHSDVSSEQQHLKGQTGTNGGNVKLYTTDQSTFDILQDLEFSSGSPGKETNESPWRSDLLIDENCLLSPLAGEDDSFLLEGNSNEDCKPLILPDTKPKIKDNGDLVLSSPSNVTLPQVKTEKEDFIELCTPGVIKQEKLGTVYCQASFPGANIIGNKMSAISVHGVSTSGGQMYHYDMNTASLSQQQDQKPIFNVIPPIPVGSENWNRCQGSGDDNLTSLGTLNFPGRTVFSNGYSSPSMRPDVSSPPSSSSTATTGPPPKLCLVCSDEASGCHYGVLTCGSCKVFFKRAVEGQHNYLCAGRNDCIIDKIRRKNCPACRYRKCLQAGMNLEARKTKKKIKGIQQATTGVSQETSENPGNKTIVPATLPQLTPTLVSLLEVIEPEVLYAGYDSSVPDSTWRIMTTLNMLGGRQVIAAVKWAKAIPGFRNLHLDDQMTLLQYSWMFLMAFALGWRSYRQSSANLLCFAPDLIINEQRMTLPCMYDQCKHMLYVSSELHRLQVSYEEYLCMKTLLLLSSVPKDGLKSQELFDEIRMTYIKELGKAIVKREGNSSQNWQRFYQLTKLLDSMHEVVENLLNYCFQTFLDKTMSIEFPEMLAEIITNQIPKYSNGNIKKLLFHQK

C=C(C)CSc1nc(N)c2c3c(sc2n1)CCC3
inactive: activity change, negative = inhibition [1] -27.1% | activity change, negative = inhibition [2] -3.51% | activity, negative = inhibition [3] 4.14% | Potency [4] > 20.6 µM

CCCCOc1ccccc1C(=O)NCCCC(=O)O
inactive: activity change, negative = inhibition [1] -11.8% | activity change, negative = inhibition [2] -5.11% | activity, negative = inhibition [3] 8.07% | Potency [4] > 20.6 µM

Cn1c(=O)n(CCC(=O)O)c2ccccc21
inactive: activity change, negative = inhibition [1] 11.6% | activity change, negative = inhibition [2] 2% | activity, negative = inhibition [3] 2.26% | Potency [4] > 20.6 µM

COc1ccc(C2C(C#N)=C(C)NC3=C2C(=O)c2ccccc23)cc1 (stereo not given)
inactive: activity change, negative = inhibition [1] -6.13% | activity change, negative = inhibition [2] -27.8% | activity, negative = inhibition [3] -7.06% | Potency [4] > 20.6 µM

COc1cccc(C2/C(=C(\O)c3ccc(OC)c(OC)c3)C(=O)C(=O)N2c2cc(C)on2)c1 (stereo not given)
inactive: activity change, negative = inhibition [1] -7.94% | activity change, negative = inhibition [2] 6.78% | activity, negative = inhibition [3] -8.6% | Potency [4] > 20.6 µM

CCOC(=O)CC(=O)CSc1nnc2sc3ccccc3n12
inactive: activity change, negative = inhibition [1] 6.11% | activity change, negative = inhibition [2] -0.0909% | activity, negative = inhibition [3] 7.94% | Potency [4] > 20.6 µM

N#CCCN(C(=O)c1ccco1)c1ccccc1
inactive: activity change, negative = inhibition [1] -22.8% | activity change, negative = inhibition [2] 2.26% | activity, negative = inhibition [3] 9.28% | Potency [4] > 20.6 µM

CCOC(=O)c1cc(C)n(Cc2cccc(OC)c2OC)c1C
inactive: activity change, negative = inhibition [1] -16.9% | activity change, negative = inhibition [2] -21.6% | activity, negative = inhibition [3] -14.9% | Potency [4] > 20.6 µM

Cc1ccccc1N1C(=O)C2ON(c3ccccc3)C(c3ccncc3)C2C1=O (stereo not given)
inactive: activity change, negative = inhibition [1] 5.78% | activity change, negative = inhibition [2] 18.5% | activity, negative = inhibition [3] 1.29% | Potency [4] > 20.6 µM

C=CCn1cnc2c(c1=O)c1nc3ccccc3nc1n2-c1ccc(Cl)cc1
inactive: activity change, negative = inhibition [1] 8.09% | activity change, negative = inhibition [2] -0.571% | activity, negative = inhibition [3] -1.17% | Potency [4] > 20.6 µM

CC1(C)CC(=O)C(CCCN2C(=O)c3ccccc3C2=O)C(=O)C1
inactive: activity change, negative = inhibition [1] 8.1% | activity change, negative = inhibition [2] 2.72% | activity, negative = inhibition [3] 16.7% | Potency [4] > 20.6 µM

CCCCNC(=O)N1CCOCCOCCN(C(=O)NCCCC)CCOCC1
inactive: activity change, negative = inhibition [1] -5.59% | activity change, negative = inhibition [2] 4.17% | activity, negative = inhibition [3] 5.68% | Potency [4] > 20.6 µM

CN(C)c1nc2n(c(=O)n1)C(C#N)CS2 (stereo not given)
inactive: activity change, negative = inhibition [1] -5.05% | activity change, negative = inhibition [2] 3.5% | activity, negative = inhibition [3] 5.84% | Potency [4] > 20.6 µM

Cc1ccc(C(=O)NCC(C)(C)O)cc1
inactive: activity change, negative = inhibition [1] 9.77% | activity change, negative = inhibition [2] -4.7% | activity, negative = inhibition [3] 12.1% | Potency [4] > 20.6 µM

COCCNc1oc(-c2ccc(F)cc2)nc1C#N
inactive: activity change, negative = inhibition [1] -13.6% | activity change, negative = inhibition [2] 7.25% | activity, negative = inhibition [3] -2.97% | Potency [4] > 20.6 µM

O=C1C(=O)N(CCN2CCOCC2)C(c2ccccn2)/C1=C(/O)c1ccc(F)cc1 (stereo not given)
inactive: activity change, negative = inhibition [1] 10.4% | activity change, negative = inhibition [2] 21.3% | activity, negative = inhibition [3] -1.73% | Potency [4] > 20.6 µM

O=C(CCCN1C(=O)c2ccccc2C1=O)N1CCC(c2ccccc2)C1 (stereo not given)
inactive: activity change, negative = inhibition [1] -21.8% | activity change, negative = inhibition [2] 15.7% | activity, negative = inhibition [3] 1.3% | Potency [4] > 20.6 µM

COc1cc(C)nc(Nc2nc(C)c(C(C)=O)s2)n1
inactive: activity change, negative = inhibition [1] 12.9% | activity change, negative = inhibition [2] -2.73% | activity, negative = inhibition [3] 4.9% | Potency [4] > 20.6 µM

O=C(O)C(O)c1ccco1 (stereo not given)
inactive: activity change, negative = inhibition [1] -5.38% | activity change, negative = inhibition [2] -2.98% | activity, negative = inhibition [3] 1.78% | Potency [4] > 20.6 µM

COc1ccc(/C(O)=C2/C(=O)C(=O)N(CCN(C)C)C2c2ccccn2)cc1OC (stereo not given)
inactive: activity change, negative = inhibition [1] 4.92% | activity change, negative = inhibition [2] -3.03% | activity, negative = inhibition [3] -3.63% | Potency [4] > 20.6 µM
